Values joined by “and” are separate entries in the source; they are usually repeats but may differ in a detail not shown here. Equal entries are not always repeated. Records with an inconclusive call do not appear. More than one record can exist for a structure, and the calls need not agree. Active and inactive are the calls of the source. The call rests on the fitted dose curve.
On the % scale 0 is the no-effect control and ±100 the full control effect; potency means the concentration at half of the fitted maximal effect.

The nature of this assay: Nuclear factor erythroid 2-related factor 2/antioxidant responsive element (Nrf2/ARE) small molecule agonists: luciferase reporter gene qHTS assay in human keratinocytes (AID 1919969). Further: nearly all actives have a fitted effect of over 35% in size. The conditions noted are these: KeratinoSens HaCaT ARE-luciferase, luminescence, 24 h; series mostly up to 92.4 µM; activity, positive = activation: at the top concentration. For orientation: In a reporter assay the amount or activity of a reporter protein is the signal.
Turning to `Oc1ccc(C(c2ccc(O)cc2)(C(F)(F)F)C(F)(F)F)cc1`, the Potency result is “inactive”.

In the case of `O=C(Nc1ccc(Br)cc1)c1cc(Br)cc(Br)c1O`, the Potency is 54.3 µM (active) and 10.9 µM (active) and 13.3 µM (active).

For `c1ccc2c(c1)CCCC2`, the Potency entry is “inactive”.

With `CC(=[OH+])/C=C(/C)[O-].CC(=[OH+])/C=C(\C)[O-].CC(=[OH+])/C=C(\C)[O-].[Al]`, the “activity, positive = activation” value was -15.5% (inactive).

For the compound `CCCCCCI`, the “activity, positive = activation” value was -1.12% (inactive).

Turning to `Oc1ccccc1Cl`, the Potency result was “inactive”.

`Oc1cc(Cl)ccc1Cl`: the Potency result is “inactive”.

On to `CC(C)(C)C(=O)Cl`, for which the “activity, positive = activation” value was -4.6% (inactive).

With `NNC(=S)NN`, the Potency is 2.5 µM (active).

Turning to `O=[N+]([O-])c1ccc([As](=O)(O)O)cc1`, the Potency result was “inactive”.

Turning to `O=C(O)C(F)(F)C(F)(F)C(F)(F)C(F)(F)C(F)(F)C(F)(F)C(F)(F)C(F)(F)F`, the “activity, positive = activation” value was -18% (inactive).

With `C=CC1CC=CCC1` (stereo not given), the “activity, positive = activation” value was -2.82% (inactive).

For `ClC1C(Cl)C(Cl)C(Cl)C(Cl)C1Cl` (stereo not given), the Potency is 62.4 µM (active) and inactive.

As to `Cc1cccc([N+](=O)[O-])c1`, the Potency entry is “inactive”.

Turning to `NC(=O)CF`, the “activity, positive = activation” value was -0.711% (inactive).

Turning to `O=C(O)C1C2CCC(O2)C1C(=O)O` (stereo not given), the Potency result is “inactive”.

With `COC(=O)c1ccccc1C(=O)OC`, the Potency result is “inactive”.

Take `Cc1ccccc1O`: the Potency entry was “inactive”.

For `CCC12COCN1COC2`, the Potency result was “inactive”.

For the compound `C[Si](Cn1cncn1)(c1ccc(F)cc1)c1ccc(F)cc1`, the Potency entry is “inactive”.

On to `Cc1ccccc1CCl`, for which the “activity, positive = activation” value was -2.69% (inactive).

Take `N#Cc1cc([N+](=O)[O-])ccc1N`: the “activity, positive = activation” value was 8.39% (inactive).

`O=Cc1ccc(Cl)cc1Cl`: the “activity, positive = activation” value is -7.86% (inactive).

In the case of `CCOC(=O)CC(SP(=S)(OC)OC)C(=O)OCC` (stereo not given), the Potency is 24.3 µM (active).

In the case of `NCC(O)c1ccc(O)cc1` (stereo not given), the Potency result was “inactive”.

The values are drawn from PubChem BioAssay (Tox21).
